Source: PubChem BioAssay
Pol eta inh: DNA polymerase eta (human) inhibition | Q9Y253 | recombinant Pol eta, fluorescent DNA replication assay | Potency, µM (titrated, usually from 114 µM), inactives show at the top dose activity change, negative = inhibition, usual class: inhibitors | 1.2% of 390,000 active | AID 588591; further: on the % scale 0 is the no-effect control and ±100 the full control effect
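Pol eta at 10 nM preincubated with compounds 15 min at room temperature; reaction started with fluorescent substrate (50 nM final) and read kinetically at 0 and 10 min.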
FEN1 inh: blocks human flap endonuclease 1; Potency, µM (top dose mostly 114 µM), for inactives: at the highest dose activity change, negative = inhibition, most hits filed as inhibitors; AID 588795; Recombinant FEN1 flap cleavage, fluorescence, 15 min; P39748; 0.35% of 390,000 active; further: on the % scale 0 is the no-effect control and ±100 the full control effect; nearly all actives have a fitted effect of over 65% in size
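Potency values derive from four-parameter Hill fits of normalized qHTS data. The reaction used 10 nM FEN1 preincubated 15 min at room temperature with compound, then 50 nM DNA substrate, read at 0 and 15 min.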
Pol beta inh: blocks human DNA polymerase beta activity; P06746; Pol beta primer extension/strand displacement, fluorescence kinetic; Potency, µM (highest dose often 114 µM), for inactives: at the top dose activity change, negative = inhibition, most hits filed as inhibitors; 1.3% of 340,000 active; AID 485314; further: on the % scale 0 is the no-effect control and ±100 the full control effect
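Reaction started by 50 nM substrate onto compound-treated Pol beta (10 nM, 15 min preincubation, room temperature); plates read at 0 min and 10 min. Normalized concentration-effect data fitted by four-parameter Hill equation.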
TDP1 inh: TDP1 (human) enzyme inhibition; Q9NUW8; recombinant TDP1, AlphaScreen DNA substrate cleavage; Potency, µM (titrated, usually from 130 µM), for inactives: at the top dose activity change, negative = inhibition, hits mostly inhibitors; 0.28% of 350,000 active; further: on the % scale 0 is the no-effect control and ±100 the full control effect; nearly all actives have a fitted effect of over 40% in size
Target sequence (Q9NUW8 whole entry, looked up): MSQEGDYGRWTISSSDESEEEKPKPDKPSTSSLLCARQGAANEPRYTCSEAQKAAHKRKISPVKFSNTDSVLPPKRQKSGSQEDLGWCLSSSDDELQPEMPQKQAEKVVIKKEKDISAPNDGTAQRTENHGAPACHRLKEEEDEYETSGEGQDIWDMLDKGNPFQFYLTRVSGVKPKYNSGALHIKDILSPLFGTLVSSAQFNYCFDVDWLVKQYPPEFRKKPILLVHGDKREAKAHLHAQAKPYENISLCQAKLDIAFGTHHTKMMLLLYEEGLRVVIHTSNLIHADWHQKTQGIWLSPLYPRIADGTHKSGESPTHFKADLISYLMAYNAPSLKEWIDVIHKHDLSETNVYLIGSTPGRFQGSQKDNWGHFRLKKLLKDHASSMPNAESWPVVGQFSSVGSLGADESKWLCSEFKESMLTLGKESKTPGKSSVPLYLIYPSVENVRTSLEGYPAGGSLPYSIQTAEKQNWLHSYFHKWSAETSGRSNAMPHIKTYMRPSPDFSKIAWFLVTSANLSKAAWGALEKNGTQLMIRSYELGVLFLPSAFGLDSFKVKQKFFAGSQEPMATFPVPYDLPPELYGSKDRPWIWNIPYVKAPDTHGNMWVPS
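Signal: AlphaScreen proximity between streptavidin donor and anti-FITC acceptor beads on intact substrate. Reaction: Tdp1 1 nM, substrate 15 nM final, 5 min RT after 15 min compound preincubation.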
Pol iota inh: DNA polymerase iota (human) inhibition. Q9UNA4. Pol iota fluorescent replication assay, 10 min. Potency, µM (titrated, usually from 115 µM), for the others: at the highest dose activity, negative = inhibition, actives largely listed as inhibitors. 1% of 390,000 active
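Pol iota at 10 nM preincubated 15 min with compounds at room temperature; reaction started with fluorescent substrate, 50 nM final. Fluorescence read kinetically at 0 and 10 min; buffer-only wells as negative control.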
POLK inh: DNA polymerase kappa (human) inhibition | Q9UBT6 | purified Pol kappa, fluorescent DNA synthesis assay, 10 min | Potency, µM (top dose mostly 107 µM), for the others: at the highest dose activity, negative = inhibition, most hits filed as inhibitors | 0.53% of 400,000 active; further: on the % scale 0 is the no-effect control and ±100 the full control effect
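First, compounds were pin-transferred onto 10 nM Pol kappa. After 15 min at room temperature, substrate was added to 50 nM final. Fluorescence was then measured kinetically at 0 and 10 min.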
* marks the source's active call; other numbers are inactive results; ? = inconclusive; · = not tested or not shown; [ ] = dose if it differs, or a comment. Rows were chosen to be rich in hits. Some 2.4% of all compounds tested hit in one or more screens of this group. The call rests on the fitted dose curve; in most records, active means well fitted curve in the direction sought with a large enough effect; inconclusive means small, poorly fitted or top-dose-only effect, or another doubt; inactive means no such curve, though single readings can be large; an effect the other way counts as inactive or inconclusive. Potency means the concentration at half of the fitted maximal effect.

SMILES | Pol eta inh | FEN1 inh | Pol beta inh | TDP1 inh | Pol iota inh | POLK inh
CC(C)CNc1nc(N)c([N+](=O)[O-])c(N2CCCCCC2)n1 | -20% | 45µM* | -1% | · | -1% | 3%
CCOC(=O)c1c(NC(C)=O)sc2c(OCC(O)CN(CC)CC)c(Br)ccc12 (stereo unspecified) | -4% | 22µM* | ? | 6% | ? | -12%
Cc1cc(C)c2cccc(N)c2n1 | 0% | 2% | 33% | 8% | 68% | -15%
O=C(Nc1ccc(C(F)(F)F)cc1)c1ccc2nc[nH]c2c1 | -11% | 5% | -1% | 5% | -28% | -1%
O=C(CSc1nc2ccccc2n1Cc1ccccc1)N/N=C/c1ccco1 | -5% | -7% | -23% | 5% | -14% | -8%
CSc1ccc(CCNC(=O)c2ccc(-c3nc(COc4ccccc4)c(C)o3)cc2)cc1 | -9% | 1% | 1% | 3% | 23% | -13%
O=C1c2ccccc2C(=O)c2c([N+](=O)[O-])ccc(O)c21 | 32µM* | ? | ? | · | 50µM* | -36%
COc1ccc2c(c1)Cc1sc(NC(=O)c3ccccc3)nc1-2 | 16% | -14% | 7% | 8% | 16µM* | -11%
CCOC(=O)C1Nc2ccc(Br)cc2C2C=CCC12 (stereo unspecified) | 79µM* | -20% | ? | · | 45µM* | ?
Cc1nc2ccc(S(=O)(=O)N3CCN(S(=O)(=O)c4c(F)cccc4F)CC3)cc2s1 | · | · | · | -4% | · | ·
Cc1sc2ncnc(SCc3ccc(C(=O)O)cc3)c2c1C | ? | 6% | 1% | -1% | 32% | 19%
COc1cccc(N/N=C/c2cccc(Br)c2O)c1 | -10% | -2% | -23% | 11% | 45% | -2%
COc1ccc(-c2nnc(NC(=O)c3ccco3)s2)cc1 | -3% | -11% | 14% | 40µM* | 0% | -15%
Cc1cccc(OC2=NS(=O)(=O)c3ccccc32)c1 | · | · | · | 2% | · | ·
c1ccc(Cc2nnc3sc(-c4ccco4)nn23)cc1 | 25µM* | ? | -15% | -7% | 40µM* | 79µM*
O=C(O)c1ccc2c(c1)C(=O)/C(=C/c1ccccc1)C2=O | 2.8µM* | 40µM* | -23% | · | ? | 25µM*
COc1ccc(CCNC(=O)CSc2ccsc2[N+](=O)[O-])cc1OC | -8% | -12% | ? | 0% | -8% | -3%[60.1 µM]
CC1CCCCN1CCNC(=O)c1ccc(Cn2c(SCc3ccccc3)nc3cccnc32)cc1 (stereo unspecified) | -17% | -2% | 17% | 6% | 41% | 3%
O=[N+]([O-])c1cccc(NC(=S)Nc2nc(-c3ccccc3Cl)cs2)c1 | -17% | 9% | -11% | 5%[56.1 µM] | 10% | 0%
COC(=O)Oc1ccccc1C(=O)O | · | · | · | 7% | · | -3%[60.1 µM]
Cn1c(=O)c2sccc2n2c(CCC(=O)N3CCN(c4ccc(F)cc4)CC3)nnc12 | · | 1% | -21% | 4% | -25% | -11%
O=C1NC2CCCCC2C(=O)N1OS(=O)(=O)c1ccccc1 (stereo unspecified) | -10% | 46% | · | · | ? | -6%
COc1cc(/C=C2\Oc3cc(O)ccc3C2=O)ccc1O | -13% | ? | ? | · | ? | -29%
CN(C)c1ccc(-c2cc(Nc3ccc(F)cc3)ncn2)cc1 | · | · | · | · | · | -3%[60.1 µM]
COc1cc(/C=N/NC(=O)c2ccc3c(c2)OCCO3)c(Br)c(Br)c1O | ? | ? | ? | 7% | ? | 89µM*
SMILES | Pol eta inh | FEN1 inh | Pol beta inh | TDP1 inh | Pol iota inh | POLK inh
CC(C)NC(=O)NC(=O)COC(=O)c1c2c(nc3ccccc13)CCC2 | ? | -1% | ? | · | -28% | -15%
Nc1ccc(O)c(-c2nc3ccccc3s2)c1 | ? | -8% | 7.9µM* | ? | ? | ?
CCOC(=O)c1c(C)oc2nc(C)nc(NCCCN3CCN(c4cccc(C)c4)C(C)C3)c12 (stereo unspecified) | -28% | 6% | -24% | -1% | 89µM* | ?
CCc1ccccc1NC(=O)CCS(=O)(=O)c1ccc(Br)cc1 | -18% | -7% | 35µM* | · | 0% | -18%
O=C(CSc1nc(NS(=O)(=O)c2ccccc2)cc(=O)[nH]1)Nc1ccc(F)cc1 | ? | ? | 25µM* | 28µM* | 18µM* | 50µM*
Cc1cc(=O)oc2cc(OCC(=O)N/N=C/c3cc([N+](=O)[O-])ccc3O)ccc12 | ? | 16% | 32µM* | ? | ? | -19%
COc1cccc(C2c3[nH]c4ccccc4c3C[C@H]3C(=O)N(C4CC4)CC(=O)N23)c1 (stereo partly specified) | ? | 17% | 1% | · | 32µM* | 6%
COc1ccc(O)c(C2Nc3ccccc3C(=O)N2Cc2ccccc2)c1 (stereo unspecified) | · | · | · | 1% | · | ·
COc1cc(/C=C2\C(=O)N(c3ccc(S(N)(=O)=O)cc3)N=C2C)ccc1OC(=O)c1ccco1 | -13% | -16% | ? | ? | 2.5µM* | 1%
CC(=O)Nc1ccc(-n2cc3c(c2-c2ccc(C)cc2)c(=O)n(C)c(=O)n3C)cc1 | 1% | 11% | 5% | 6% | -3% | -22%
COc1ccc(-c2nc(CSCC(=O)NCc3ccccc3Cl)c(C)o2)cc1OC | -10% | -19% | 20% | 7% | -12% | -13%
COc1cc(OC)c2c(-c3ccccc3)cc(=O)oc2c1C(CC(=O)N1CCCC1)c1ccc(N(C)C)cc1 (stereo unspecified) | · | -24% | · | 26% | -7% | -10%
COc1ccc(N2Cc3ccccc3C2=O)cc1 | -23% | 4% | -1% | · | 10% | -5%
COc1ccc(Cn2c(=O)c3oc4ccccc4c3n(CC(=O)Nc3c(C)cccc3C)c2=O)cc1 | -10% | 20% | 3% | 0% | 15% | 2%
CCOc1ccccc1NC(=O)CSc1ccc(-c2ccco2)nn1 | ? | -1% | ? | 6% | 56µM* | -23%
Cc1cc(C)cc(OCc2ccc(C(=O)O)o2)c1 | -9% | -9% | 1% | 9% | -2% | 4%
CC(=O)C1=C(c2ccccc2)NC(=O)NC1c1ccc(O)c(O)c1 (stereo unspecified) | ? | -17% | 4µM* | -5% | 40µM* | 79µM*
CN1CCc2c(sc3nc(SCC(=O)NCc4ccco4)n(-c4ccccc4)c(=O)c23)C1 | -31% | -2% | -1% | -2% | -17% | 0%
O=C(O)C1CC=CCC1C(=O)Nc1cccc(F)c1 (stereo unspecified) | -6% | -2% | 28µM* | · | -6% | -14%
